Experimental findings from PubChem BioAssay AID2016 (NMMLSC, 2009) are described below.

About 1,700 (0.52%) of roughly 330,000 compounds were called active. The entries come from a sample that favours actives as a whole. Unmarked numbers belong to inactive results.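 How the source made its calls: active means GFP response versus DMSO above a set limit, roughly screen mean plus 3 SD (cut at about 180% in these data); inconclusive means fewer than 70 cells counted for a yeast strain; inactive means the rest.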

The nature of the experiment: TOR pathway GLN3 branch reporter MEP2-GFP changes – S. cerevisiae, multiplex flow cytometry, MLPCN library, primary screen (AID 2016).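 Further: median GFP fluorescence of the barcode-gated MEP2-GFP cells per well.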 Conditions: S. cerevisiae MEP2-GFP strain, 3 h, at 10 µM, stronger effect = higher value, 100% = DMSO control level. (Flow cytometry measures light scatter and fluorescence of single cells or particles in a stream.)
As for `Cc1cc(NC(=O)CCC(=O)N(CC(=O)NC2CCCC2)c2ccc(F)cc2)no1`, the GFP response vs DMSO is 101%.
In the case of `COc1ccc(CN2CCCC(N3CCc4ccccc4C3)C2)c(O)c1` (stereo unspecified) it was 104%.
In the case of `CCOc1cc(N2CCOCC2)c(OCC)cc1NC(=O)c1ccc(C)s1` it was 94.6%; in that of `O=C(NNS(=O)(=O)Cc1ccccc1)c1ccc([N+](=O)[O-])cc1`, 796% [may fluoresce violet] (active); in that of `COc1ccc(O[C@H]2C=C[C@@H](c3ccccc3)O[C@@H]2CO/N=C/C[C@@H]2C=C[C@H](OC(C)=O)[C@@H](COC(C)=O)O2)cc1`, 90%.
In the case of `CC(=O)c1cccc(OCc2cc(C(=O)NC(C)Cc3cccnc3)no2)c1` (stereo unspecified) it was 92.2%; in that of `CC(C)(C)C(=O)Nc1ccc(-c2cn3cccnc3n2)cc1`, 119%; in that of `CCN1/C(=C\c2ccc3ccccc3[n+]2CC)Sc2cc(C)ccc21`, 1150% [may fluoresce green] (active).
Consider `O=C(NCc1ccccc1Cl)C1CCN(S(=O)(=O)c2cccc3nonc23)CC1`, for which the GFP response vs DMSO is 287% [may fluoresce violet] (active).
Turning to `CC(C)(C)c1ccccc1NC(=O)CN1C(=O)NC2(CCCC2)C1=O`, the GFP response vs DMSO is 105%.
For the molecule `CCN(C[C@H]1N[C@@](Cc2ccccc2)(C(=O)OC)[C@H]2C(=O)N(Cc3ccccc3)C(=O)[C@@H]12)C(=O)c1ccc(C)cc1`, the GFP response vs DMSO is 84.7%.
The result for `CNC(=O)Nc1cc(C(C)(C)C)no1` reads 107%; that for `Cc1c(C(=O)OCC(=O)N2CCCC2=O)oc2ccccc12`, 108%.
Turning to `COc1ccc(CCNC(=S)N2CCN(S(=O)(=O)c3ccc(F)cc3)CC2)cc1`, the GFP response vs DMSO was 103%.
In the case of `CCN(CCCNC(=O)CSc1cc(=O)n(C)c2cc(Cl)ccc12)Cc1ccccc1` it was 102%; in that of `O=C(COC(=O)c1ccc(O)cc1O)c1ccc2c(c1)OCCO2`, 110%; in that of `CCOCCOC(=O)C1=C(C)NC(=O)NC1c1ccc2c(c1)OCO2` (stereo unspecified), 111%.
The result for `CC[n+]1cc(C)ccc1/C=C/c1ccc(N(C)C)cc1` reads 180% (active); that for `COc1ccc(-c2nc(N)sc2C2(O)C(=O)Nc3c(Br)cc(F)cc32)cc1OC` (stereo unspecified), 103%; that for `CCCCNC(=O)C1(O)c2ccccc2NC(=O)N1c1ccc(Cl)cc1` (stereo unspecified), 108%.
The result for `O=C1N=C(N2CCOCC2)CS1` reads 99.2%.
Turning to `CC(=O)Nc1ccc(NC(=O)CS(=O)(=O)c2cn(CC(=O)N3CCCCC3)c3ccccc23)cc1`, the GFP response vs DMSO is 95.1%.
In the case of `Cc1ccc2nc(-c3ccc(SCC(=O)Nc4cc(C)on4)nc3)[nH]c2c1` it was 103%; in that of `Cc1cccn2c(=O)c3cc(C(=O)NCC4CCCO4)c(=N)n(Cc4ccc(F)cc4)c3nc12` (stereo unspecified), 92.2%.
In the case of `Cc1ccc(C(=O)N/C(=C\c2ccco2)C(=O)N2CCSCC2)cc1C` it was 109%; in that of `CN(C)S(=O)(=O)c1cc(C(=O)Nc2ccn(C)n2)c(Cl)cc1Cl`, 7710% [may fluoresce green] (active); in that of `O=[N+]([O-])c1ccc(N2CCNCC2)cc1NCc1cccnc1`, 309% [may fluoresce violet] (active).
In the case of `Cc1cc(C)c2c(-c3ccc(F)cc3)c(C#N)c(=O)n(C)c2n1` it was 95.2%; in that of `COc1cc(C)c(Cl)cc1S(=O)(=O)n1ccnc1`, 92%.
For the molecule `O=c1c2ccccc2nc(N/N=C/c2ccccc2)n1O`, the GFP response vs DMSO is 95.1%.
As to `COc1ccc(N2C(=O)CCC(C(=O)N(C)C3CCCCC3)C2c2ccc(OC)c(OC)c2)cc1` (stereo unspecified), the GFP response vs DMSO was 99.1%.
In the case of `O=C(Nc1ccccc1)c1ccc2nsnc2c1` it was 100%; in that of `CCOc1cc(N2CCOCC2)c(OCC)cc1NC(=O)COc1cccc(Cl)c1`, 107%.
In the case of `CCc1ccccc1NC(=O)CSc1nnc([C@@H](NC(=O)OC(C)(C)C)C(C)C)o1` it was 88.8%; in that of `Cc1cc(C)c(C(N)=O)c(Cl)n1`, 104%.
Regarding `CCOc1ncccc1C(=O)OCc1cn2cc(Cl)ccc2n1`, the GFP response vs DMSO was 561% [may fluoresce violet] (active).
`COc1ccc(CCNC(=O)c2ccccc2-c2ccccc2C(=O)O)cc1OC`: the GFP response vs DMSO was 93%.
The result for `Oc1ccc(C2Nc3cccc4cccc(c34)N2)cc1` reads 184% (active); that for `O=C(CN1CCN(C/C=C/c2ccccc2)CC1)Nc1ccc(F)cc1F`, 100%.
With `COc1ccc(CNC(=O)CCN2C(=O)c3ccccc3C2=O)cc1`, the GFP response vs DMSO is 96.1%.
In the case of `O=C(NCCc1ccccc1)C(=O)NCC1OCCN1S(=O)(=O)c1cccs1` (stereo unspecified) it was 108%; in that of `COc1cc(CN2CCCC(C(=O)c3ccc(SC)cc3)C2)cc(Cl)c1O` (stereo unspecified), 596% [may fluoresce violet] (active).
The result for `CC(NC(=O)c1cccc2ccccc12)c1ccc2c(c1)CCCC2` (stereo unspecified) reads 148%; that for `C=CCC[C@@H](Cc1ccc(F)cc1)C(=O)O[C@H](CNC(=O)[C@H](CC=C)CC(=O)N(CCO)Cc1ccccc1)c1ccccc1`, 104%.
Turning to `COc1cc(CO)c(C2(CO)CCCC2)cc1OC`, the GFP response vs DMSO is 101%.
With `Nc1c(C(=O)c2cccs2)sc2nsc(SCCN3CCCCC3)c12`, the GFP response vs DMSO is 221% (active).
In the case of `COCCN1C(=O)N[C@@H](CCc2ccccc2)[C@H](C(C)=O)[C@H]1C` it was 86.4%.
The result for `Cc1ccccc1NC(=O)C1CCCN(C(=O)NCc2ccccc2)C1` (stereo unspecified) reads 105%; that for `Cc1ccc(C(=O)N2CC(=O)Nc3ccccc32)o1`, 101%; that for `CCOc1ccccc1NC(=O)C12CC3CC(C1)CC(c1ccc(C)cc1)(C3)C2`, 97.6%.
In the case of `Cc1noc(C)c1CCC(=O)N1CCCC(CO)(Cc2ccccc2)C1` (stereo unspecified), the GFP response vs DMSO was 96.4%.
The result for `CCCCn1c(N)c(N(CC)C(=O)c2ccc(N(C)S(=O)(=O)c3ccc(C)cc3)cc2)c(=O)[nH]c1=O` reads 98%; that for `O=C(O)c1ccc(S(=O)(=O)N2CCOCC2)o1`, 264% [may fluoresce violet] (active).
The result for `CC(C)Cn1cnc2c1c(=O)n(CC(=O)NN)c(=O)n2Cc1ccccc1` reads 97.4%; that for `Cc1ccc(SCc2cc(=O)[nH]c(N3CCCCC3)n2)cc1`, 96.5%; that for `Cc1cccc(NC(=O)N2CCCCCC2)c1C`, 98.3%.
In the case of `COc1ccccc1C(=O)COC(=O)COc1ccc(C#N)cc1` it was 114%; in that of `CC1CC(C)CN(CCCNC(=O)c2csc3c2CCCCC3)C1` (stereo unspecified), 103%; in that of `COc1cc(CCC(=O)Nc2ccncc2Cl)cc(OC)c1OC`, 101%.
As for `COc1ccccc1NS(=O)(=O)c1ccc(C)c(C(=O)NCC(c2ccco2)N(C)C)c1` (stereo unspecified), the GFP response vs DMSO was 104%.
The result for `O=c1c2c(nc3cc(-c4cccc(Cl)c4)[nH]n13)CCCC2` reads 98.5%; that for `Cc1nccn1CC(=O)N/N=C/c1ccc(O)c(O)c1`, 105%; that for `O=C(N/N=C/c1ccc(Cl)c(Cl)c1)c1ccc2nc[nH]c2c1`, 97.5%.
The result for `Cc1onc(-c2ccccc2)c1C(=O)NNC(=S)NC(=O)c1ccc(F)cc1` reads 176% [may fluoresce violet] (active); that for `C#CCCOC(=O)N1C2=NC(C(=O)OC)=C(C(=O)OC)[C@@H]3N(C)c4ccc(OC)cc4[C@]23C[C@H]1C(=O)OC`, 89.3%.
The result for `COc1ccc(C(=O)NC(=S)NNC(=O)c2c(-c3ccccc3)noc2C)cc1` reads 113%; that for `O=C1/C(=C\Nc2ccccc2)CCN1c1ncccn1`, 127%; that for `COc1ccc(CNC(=O)CN2CCC(n3nnc4cc(F)ccc43)CC2)cc1`, 88.8%.
On to `CCCCC1N2CC3([N+](=O)[O-])CN1CC([N+](=O)[O-])(C2)C3(C)C` (stereo unspecified), for which the GFP response vs DMSO is 96.3%.
The result for `Cc1nc(-c2ccc(F)cc2)c(CC(=O)Nc2cc(S(=O)(=O)N3CCCCC3)ccc2C)s1` reads 105%; that for `Cc1ccc2nc3c(cc(C(=O)NCCc4ccccc4)c(=N)n3CC3CCCO3)c(=O)n2c1` (stereo unspecified), 238% [may fluoresce violet] (active).
`FC(F)(F)Oc1ccc(-c2cn3cccnc3n2)cc1`: the GFP response vs DMSO is 471% [may fluoresce violet] (active).
The result for `COc1ccc(-c2cn3cccnc3n2)cc1` reads 101%.
For the molecule `COCC(C)OC(=O)c1c(N)n(CCCN2CCOCC2)c2nc3ccccc3nc12` (stereo unspecified), the GFP response vs DMSO was 210% [may fluoresce violet] (active).
`COc1ccccc1CNC(=O)COn1nnc2ccc(S(=O)(=O)N3CCOCC3)cc21`: the GFP response vs DMSO was 123%.
Consider `O=C(Nc1ccc(Br)c2cccnc12)c1ccc(Cn2cc([N+](=O)[O-])cn2)o1`, for which the GFP response vs DMSO is 97.1%.
The result for `CC(C)(C)NC(=O)C(c1ccncc1)N(C(=O)CNC(=O)c1ccco1)c1ccc2c(c1)OCO2` (stereo unspecified) reads 111%.
Regarding `O=C1N(Cc2ccc3c(c2)OCO3)c2ccccc2C1(O)c1c[nH]c2ccccc12` (stereo unspecified), the GFP response vs DMSO was 104%.
As to `O=C(CSc1nnc(-c2ccncc2)n1-c1ccc(Cl)cc1)Nc1ccc(C(=O)O)cc1`, the GFP response vs DMSO is 101%.
For `CC(=O)Nc1ccc(NC(=O)COC(=O)C2CCC(C(C)(C)C)CC2)cc1` (stereo unspecified), the GFP response vs DMSO was 103%.
The result for `CCN(CCn1cccn1)C(=O)CC1C(=O)NCCN1Cc1cccc(OC)c1OC` (stereo unspecified) reads 100%; that for `CCc1ccccc1S(=O)(=O)Cc1ccc(C(=O)NCCc2ccccc2)o1`, 109%.
For the molecule `CSc1ccc(C#N)cc1NC(=O)c1cccc(Cl)c1`, the GFP response vs DMSO is 102%.
Turning to `O=C(CS(=O)(=O)c1cn(Cc2cccc(F)c2)c2ccccc12)N1CCCCC1`, the GFP response vs DMSO is 236% [may fluoresce violet] (active).
In the case of `COC(=O)C(C)n1cnc2c(nnn2-c2ccc(F)cc2)c1=O` (stereo unspecified) it was 95.3%; in that of `CCOc1ccc(CN(Cc2ccco2)C(c2cccs2)c2nnnn2C(C)(C)C)cc1` (stereo unspecified), 98.9%.
The result for `Cc1cc(C)cc(NC(=O)COc2coc(CN3CCN(c4ccccc4)CC3)cc2=O)c1` reads 105%; that for `CC(=O)Nc1ccc(Nc2cc(C)nc(Nc3ccc(NC(C)=O)cc3)n2)cc1`, 92%.
The result for `CCC(=C/c1sc2ccc3ccccc3c2[n+]1C)/C=C1\Sc2ccc3ccccc3c2N1C` reads 285% (active); that for `COc1cc(COCC(O)CN2CCN(Cc3ccc4c(c3)OCO4)CC2)cc(OC)c1OC` (stereo unspecified), 100%.
Take `Cc1ccccc1S(=O)(=O)Cc1ccc(C(=O)NCCN2CCCCC2C)o1` (stereo unspecified): the GFP response vs DMSO is 460% [may fluoresce violet] (active).
